We go through ten compounds from PubChem BioAssay (EPA / NIEHS).

The structures appear in SMILES notation. Records with an inconclusive call do not appear. More than one record can exist for a structure, and the calls need not agree. The source made the active and inactive calls. Rule for the calls, unless noted: active = hit-call score of the fitted dose curve at least 0.9, where 1 is the maximum; inconclusive = response in the unintended direction; inactive = score below 0.9.

Assay [1] is described as follows: BSK_4H_Eotaxin3: BioMAP Diversity Plus: 4H Assay for Eotaxin 3 Biomarker Activity (AID 2283000; active = hit-call score of the fitted dose curve at least 0.9, where 1 is the maximum; inactive = score below 0.9;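 for outcome: CCL26 protein level quantified by ELISA in parallel with SRB cytotoxicity check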). To be noted: primary human endothelial cells (HUVEC); actives raise or lower the signal. The method, boiled down: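 Human umbilical vein endothelial cells (BSK_4H system) dosed with test chemical; Eotaxin-3 (CCL26) measured by ELISA 24 h after dosing. Bidirectional curve fitting relative to DMSO negative control as baseline.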

Read-out in assay [2]: Intercellular Adhesion Molecule 1 (ICAM1), ICAM1 (gene 3383)
As to the kind of experiment: BSK_3C_ICAM1: BioMAP Diversity Plus: 3C Assay for Intercellular Adhesion Molecule 1 (ICAM1) Biomarker Activity (AID 2283003; active = hit-call score of the fitted dose curve at least 0.9, where 1 is the maximum; inactive = score below 0.9). The following applies: primary human endothelial cells (HUVEC); actives raise or lower the signal. The method, boiled down: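 HUVEC primary cells stimulated under 3C conditions; ICAM1 measured by ELISA 24 h after compound dosing. Curves fitted bidirectionally against the DMSO baseline. Overt cytotoxicity checked by SRB staining of parallel cultures.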

Assay [3] has as its target human Retinoic Acid Receptor beta (RARb), RARB (gene 5915) (UniProt P10826). As to the kind of experiment: ATG_RARb_TRANS: Attagene TRANS-FACTORIAL HepG2 Assay for human Retinoic Acid Receptor beta (AID 2283004). The method, boiled down:
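Induction of reporter mRNA from a chimeric RARb-Gal4 construct was measured by RT-PCR, FAM labelling, HpaI digestion and capillary electrophoresis. Measurements followed 24 h compound treatment of transiently transfected human HepG2 liver cells, with DMSO as baseline.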

Assay [4] in a line: BSK_3C_Proliferation: Cell Proliferation Assessment in the BioMAP Diversity Plus: 3C Assay (AID 2283006; active = hit-call score of the fitted dose curve at least 0.9, where 1 is the maximum; inactive = score below 0.9;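 for AC50: potency may reflect either rise or fall in cell number versus DMSO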). To be noted: primary human endothelial cells (HUVEC). A digest of the protocol:
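Subconfluent HUVEC (3C system) cultured with chemical; relative cell number read at 48 h by sulforhodamine B total-protein staining (0.1% SRB after 10% TCA fixation, 560 nm). Bidirectional fit relative to DMSO.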

Assay [5] deals with Peroxisome proliferator-activated receptor gamma (Homo sapiens) (UniProt P37231). Nature of the assay: ATG_PPARg_TRANS: Attagene TRANS-FACTORIAL HepG2 Assay for human Peroxisome Proliferator-activated Receptor-gamma (PPARg) (AID 2283007). A digest of the protocol: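 Liver-derived HepG2 cells expressing an exogenous NR-Gal4 chimera alongside GAL4-UAS reporter genes; 24 h exposure. Fluorescence of reporter RT-PCR products, separated by capillary electrophoresis, gives mRNA induction relative to DMSO.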
Chain of Peroxisome proliferator-activated receptor gamma (Homo sapiens) (P37231 whole entry, looked up, the tested form may be a part): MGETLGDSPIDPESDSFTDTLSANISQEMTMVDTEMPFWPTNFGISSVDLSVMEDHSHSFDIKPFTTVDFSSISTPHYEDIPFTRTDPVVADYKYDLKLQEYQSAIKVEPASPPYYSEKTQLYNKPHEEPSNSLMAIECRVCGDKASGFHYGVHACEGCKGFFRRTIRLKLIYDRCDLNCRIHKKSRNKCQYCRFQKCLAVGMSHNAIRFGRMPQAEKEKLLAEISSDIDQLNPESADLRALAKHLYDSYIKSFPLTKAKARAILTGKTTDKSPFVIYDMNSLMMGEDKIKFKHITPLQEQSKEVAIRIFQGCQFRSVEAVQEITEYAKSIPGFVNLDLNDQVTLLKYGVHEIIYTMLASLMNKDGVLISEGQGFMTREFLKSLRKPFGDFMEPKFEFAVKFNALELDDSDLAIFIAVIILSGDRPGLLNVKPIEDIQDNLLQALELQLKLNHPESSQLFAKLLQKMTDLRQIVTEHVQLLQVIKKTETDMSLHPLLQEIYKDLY

Assay [6] deals with Nuclear receptor subfamily 1 group I member 2 (Homo sapiens) (UniProt O75469). Nature of the assay: ATG_PXR_TRANS: Attagene TRANS-FACTORIAL HepG2 Assay for human Pregnane X Receptor (PXR) (AID 2283008). The method, boiled down:
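Measures mRNA induction of a GAL4-UAS-driven reporter in human HepG2 cells transiently expressing PXR fused to Gal4, following 24 h treatment. DMSO served as negative control and baseline.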

In assay [7] the target is human Retinoic Acid Receptor gamma (RARg), RARG (gene 5916) (UniProt P13631). Nature of the assay: ATG_RARg_TRANS: Attagene TRANS-FACTORIAL HepG2 Assay for human Retinoic Acid Receptor gamma (RARg) (AID 2283009). The method, boiled down:
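HepG2 transiently transfected with GAL4-UAS reporter units and chimeric NR-Gal4 constructs; 24 h compound exposure. Reporter mRNA quantified by RT-PCR, FAM labeling, HpaI digestion and capillary electrophoresis; gain-of-signal versus DMSO.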

For assay [8], the target named is human RAR-related Orphan Receptor beta (RORb), RORB (gene 6096) (UniProt Q92753). As to the kind of experiment: ATG_RORb_TRANS: Attagene TRANS-FACTORIAL HepG2 Assay for human RAR-related Orphan Receptor beta (RORb) (AID 2283010). A digest of the protocol: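 HepG2 cells transiently transfected with GAL4-UAS reporter units expressing chimeric NR-Gal4 protein; reporter mRNA measured 24 h after dosing by RT-PCR, 6-FAM labelling and capillary electrophoresis. Gain-of-signal fitted relative to DMSO baseline.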
Chain of human RAR-related Orphan Receptor beta (RORb), RORB (gene 6096) (Q92753 whole entry, looked up, the tested form may be a part): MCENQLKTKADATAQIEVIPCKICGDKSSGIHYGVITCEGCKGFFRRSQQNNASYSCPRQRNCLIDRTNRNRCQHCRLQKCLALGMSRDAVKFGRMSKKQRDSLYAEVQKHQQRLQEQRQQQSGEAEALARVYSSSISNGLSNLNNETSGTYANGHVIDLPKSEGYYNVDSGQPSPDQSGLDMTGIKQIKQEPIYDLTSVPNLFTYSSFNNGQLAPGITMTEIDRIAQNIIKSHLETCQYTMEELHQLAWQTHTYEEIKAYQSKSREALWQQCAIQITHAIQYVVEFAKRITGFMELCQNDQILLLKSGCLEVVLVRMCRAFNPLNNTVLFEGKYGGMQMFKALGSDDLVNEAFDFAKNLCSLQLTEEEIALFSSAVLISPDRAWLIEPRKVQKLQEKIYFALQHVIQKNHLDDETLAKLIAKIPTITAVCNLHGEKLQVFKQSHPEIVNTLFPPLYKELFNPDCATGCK

In assay [9] the target is Retinoic acid receptor alpha (Homo sapiens) (UniProt P10276). Nature of the assay: ATG_RARa_TRANS: Attagene TRANS-FACTORIAL HepG2 Assay for human Retinoic Acid Receptor alpha (RARa) (AID 2283005). A digest of the protocol:
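Reporter transcripts, measured by RT-PCR with fluorescent labeling and capillary electrophoresis after 24 h dosing, reflect activity of an exogenous human RARa–GAL4 fusion in transiently transfected HepG2. Fitted for increase relative to DMSO.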

Assay [10] addresses human Peroxisome Proliferator-activated Receptor delta (PPARd), PPARD (gene 5467) (UniProt Q03181). As to the kind of experiment: ATG_PPARd_TRANS: Attagene TRANS-FACTORIAL HepG2 Assay for human Peroxisome Proliferator-activated Receptor delta (PPARd) (AID 2283002). The method, boiled down: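 Cell-based TRANS reporter: HepG2, transient MRTU transfection, 24 h exposure. Readout = reporter mRNA (RT-PCR/CE, 6-FAM). Gain-of-signal fit vs DMSO control.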

Chain of Nuclear receptor subfamily 1 group I member 2 (Homo sapiens) (O75469 whole entry, looked up, the tested form may be a part): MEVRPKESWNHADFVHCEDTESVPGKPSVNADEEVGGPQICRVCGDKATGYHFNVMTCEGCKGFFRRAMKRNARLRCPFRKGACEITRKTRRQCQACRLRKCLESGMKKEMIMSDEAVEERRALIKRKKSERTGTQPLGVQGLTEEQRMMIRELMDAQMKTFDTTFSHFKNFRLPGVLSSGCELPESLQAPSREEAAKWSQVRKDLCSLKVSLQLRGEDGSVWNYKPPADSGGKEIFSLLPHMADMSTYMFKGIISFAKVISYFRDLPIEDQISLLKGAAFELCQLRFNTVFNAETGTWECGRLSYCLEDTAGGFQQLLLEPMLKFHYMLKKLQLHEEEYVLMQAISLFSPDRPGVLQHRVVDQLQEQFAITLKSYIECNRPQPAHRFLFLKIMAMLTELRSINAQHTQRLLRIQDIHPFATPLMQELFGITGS
Chain of human Retinoic Acid Receptor beta (RARb), RARB (gene 5915) (P10826 whole entry, looked up, the tested form may be a part): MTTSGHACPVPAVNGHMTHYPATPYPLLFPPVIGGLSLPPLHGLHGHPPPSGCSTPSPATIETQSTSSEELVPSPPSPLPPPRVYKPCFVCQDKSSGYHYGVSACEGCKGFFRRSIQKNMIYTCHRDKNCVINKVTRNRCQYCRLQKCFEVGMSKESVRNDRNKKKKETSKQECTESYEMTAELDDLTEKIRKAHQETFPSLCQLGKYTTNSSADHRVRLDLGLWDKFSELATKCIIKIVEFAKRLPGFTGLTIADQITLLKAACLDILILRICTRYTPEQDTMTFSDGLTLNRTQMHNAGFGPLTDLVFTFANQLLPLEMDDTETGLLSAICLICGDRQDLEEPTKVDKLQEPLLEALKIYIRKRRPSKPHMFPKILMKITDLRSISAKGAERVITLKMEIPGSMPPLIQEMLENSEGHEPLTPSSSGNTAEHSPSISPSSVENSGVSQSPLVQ
Chain of human Peroxisome Proliferator-activated Receptor delta (PPARd), PPARD (gene 5467) (Q03181 whole entry, looked up): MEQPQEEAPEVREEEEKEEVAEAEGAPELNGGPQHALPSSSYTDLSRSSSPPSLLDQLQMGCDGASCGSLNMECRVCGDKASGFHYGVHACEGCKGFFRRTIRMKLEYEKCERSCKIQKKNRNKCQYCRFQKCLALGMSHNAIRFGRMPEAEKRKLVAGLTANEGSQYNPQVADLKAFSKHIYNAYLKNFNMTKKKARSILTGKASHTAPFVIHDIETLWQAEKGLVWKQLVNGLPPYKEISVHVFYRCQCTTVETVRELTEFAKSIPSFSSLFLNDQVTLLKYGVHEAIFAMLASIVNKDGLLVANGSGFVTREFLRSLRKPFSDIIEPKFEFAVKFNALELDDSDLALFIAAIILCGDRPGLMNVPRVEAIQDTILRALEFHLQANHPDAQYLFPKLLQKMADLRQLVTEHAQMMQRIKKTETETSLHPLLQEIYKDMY
Chain of human Retinoic Acid Receptor gamma (RARg), RARG (gene 5916) (P13631 whole entry, looked up, the tested form may be a part): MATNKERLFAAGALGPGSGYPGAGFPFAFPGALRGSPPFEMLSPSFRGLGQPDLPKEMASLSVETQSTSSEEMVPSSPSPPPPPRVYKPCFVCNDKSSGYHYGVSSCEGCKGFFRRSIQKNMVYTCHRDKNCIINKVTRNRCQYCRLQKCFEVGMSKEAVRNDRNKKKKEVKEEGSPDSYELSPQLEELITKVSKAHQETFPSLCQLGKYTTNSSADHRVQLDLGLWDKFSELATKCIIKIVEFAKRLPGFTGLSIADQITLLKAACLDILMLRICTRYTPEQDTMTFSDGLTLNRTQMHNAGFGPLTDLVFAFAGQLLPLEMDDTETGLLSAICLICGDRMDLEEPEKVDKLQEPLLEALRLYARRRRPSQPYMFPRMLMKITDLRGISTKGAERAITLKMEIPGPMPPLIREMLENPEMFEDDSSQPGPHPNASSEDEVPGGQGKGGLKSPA
Chain of Retinoic acid receptor alpha (Homo sapiens) (P10276 whole entry, looked up, the tested form may be a part): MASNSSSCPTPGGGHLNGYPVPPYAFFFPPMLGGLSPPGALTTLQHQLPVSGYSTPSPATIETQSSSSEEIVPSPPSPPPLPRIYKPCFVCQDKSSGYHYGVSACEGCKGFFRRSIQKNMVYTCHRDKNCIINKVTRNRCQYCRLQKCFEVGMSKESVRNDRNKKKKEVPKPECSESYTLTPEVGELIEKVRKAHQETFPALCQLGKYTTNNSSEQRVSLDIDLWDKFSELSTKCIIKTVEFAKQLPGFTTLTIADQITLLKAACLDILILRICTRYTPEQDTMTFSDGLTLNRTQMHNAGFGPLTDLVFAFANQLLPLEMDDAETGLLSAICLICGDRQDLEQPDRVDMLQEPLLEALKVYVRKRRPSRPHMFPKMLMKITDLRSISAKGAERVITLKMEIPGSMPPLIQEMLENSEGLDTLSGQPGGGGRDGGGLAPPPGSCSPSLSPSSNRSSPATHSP

For `Cc1cc(C)nc(NC(=O)NS(=O)(=O)c2ccccc2C(=O)OC2COC2)n1`, the result in assay [1], in assay [2], in [3], in [4], in assay [5] and in assay [6] was inactive. Moreover, the result in [7] and in [8] was inactive.

By AC50 is commonly meant the midpoint of the concentration-response curve, whichever way the signal moves. Take `C#CCN1C(=O)COc2cc(F)c(N3C(=O)C4=C(CCCC4)C3=O)cc21`: the result in assay [1], in [2], in [3], in assay [9], in assay [4] and in [6] was inactive. Also, the call in assay [7] was inactive. Moreover, in assay [5], the AC50 was 50 µM (active).

In the case of `CC(C)(C)C(O)C(Oc1ccc(Cl)cc1)n1cncn1` (stereo not given), the result in assay [1], in assay [2], in assay [3], in assay [9], in assay [4] and in assay [5] was inactive. Moreover, the outcome in assay [6], in [7] and in assay [8] was inactive. Also, the AC50 in assay [6] was 434 nM (active) [middle of 5 runs].

As for `Cc1[nH]c(=O)n(C(C)(C)C)c(=O)c1Cl`, the AC50 in [1] was 11.7 µM (active). The outcome in assay [2], in assay [3], in [9], in [4], in assay [5] and in assay [6] was inactive. The call in [7] was inactive.

With `O=C(O)C(F)(F)C(F)(F)C(F)(F)C(F)(F)C(F)(F)C(F)(F)C(F)(F)F`, the outcome in assay [1], in assay [10], in [2], in [4], in [6] and in assay [8] was inactive.

As for `CC[C@H](C)[C@H]1O[C@]2(C=C[C@@H]1C)C[C@@H]1C[C@@H](C/C=C(\C)[C@@H](O[C@H]3C[C@H](OC)[C@@H](O[C@H]4C[C@H](OC)[C@@H](O)[C@H](C)O4)[C@H](C)O3)[C@@H](C)/C=C/C=C3\CO[C@@H]4[C@H](O)C(C)=C[C@@H](C(=O)O1)[C@]34O)O2` (tested in a mixture with another compound), the AC50 in assay [1] was 9.57 µM (active); in [2], 12.4 µM (active); in assay [4] it was 4.78 µM (active). Further, the call in assay [3], in [9] and in [7] was inactive.

For `CCC(C)Nc1c([N+](=O)[O-])cc(C(C)(C)C)cc1[N+](=O)[O-]` (stereo not given), the outcome in [1], in [2], in assay [3], in assay [9], in [7] and in assay [8] was inactive. Further, the concentration at half-maximal activity (AC50) in assay [4] is 34.6 µM (active); in assay [5], 36.8 µM (active); in [6], 8.2 µM (active).

Turning to `CNC(=O)/C=C(\C)OP(=O)(OC)OC`, the result in assay [1], in assay [2], in assay [4], in [5], in assay [6] and in assay [8] was inactive.

With `O=C(O)COc1ccc(Cl)cc1Cl`, the result in assay [1], in assay [10], in assay [2], in [4], in assay [6] and in assay [8] was inactive.

For `OCCOc1ccccc1`, the result in assay [1], in assay [2], in assay [9], in assay [4], in assay [5] and in [6] was inactive. Besides, the compound was classed as inactive in [7] and in [8].
